The values that follow come from PubChem BioAssay (NCI).

Common to all, as to test: NCI-60 one-dose screen, 48 h (100 = growth as untreated, 0 = no growth, -100 = all killed)
What all share (settings): 10 µM unless noted

Assay [1] concerns RPMI-8226 leukemia.
Assay [2] has as its system OVCAR-8 ovarian.
Assay [3] relates to OVCAR-5 ovarian.
Assay [4] has as its system OVCAR-4 ovarian.
For assay [5], the system named is SK-OV-3 ovarian.
Assay [6] deals with IGROV1 ovarian.
The subject of assay [7] is OVCAR-3 ovarian.
The test system of assay [8] is HS 578T breast.
Assay [9] relates to NCI/ADR-RES ovarian.
For assay [10], the system named is T-47D breast.
Assay [11] relates to BT-549 breast.
Assay [12] deals with MDA-MB-435 melanoma.
The test system of assay [13] is SW-620 colon.
Assay [14] concerns MCF7 breast.
The test system of assay [15] is HCT-116 colon.
Assay [16] relates to HCC-2998 colon.
Assay [17] concerns KM12 colon.

Each structure is given as a SMILES string. About 83,000 compounds went through this panel and 20% of them were active in at least one assay; those are over-represented in the sample as a whole.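 A percent growth of 40 corresponds to 60% growth inhibition; 0 means no net growth; -100 means all cells died. Active threshold: below 10.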 Values without a mark were called inactive. Active and inactive are the calls of the source.

With `N#CC1C(c2ccc(Cl)cc2)=Nc2c(c(-c3ccccc3)nn2-c2ccccc2)C12C(=O)Nc1ccc(Cl)cc12` (stereo not drawn), the growth in assay [1] was 24.7%; in [2], 64.6%; in assay [3], 65.2%; in assay [4] it was 34.4%; in [5], 68.6%; in assay [6], 42.1%. The growth in assay [7] is 49.7%; in [8], 51.4%; in assay [9], 67.6%; in assay [10], 46.7%; in assay [11], 50%; in assay [12], 34.5%. For the same molecule, the growth in assay [13] was 42.1%; in assay [14] it was 28.4%; in assay [15] it was 26.2%; in assay [16] it was 55.2%; in assay [17] it was 26.1%.

In the case of `C#C[C@@]1(O)[C@@H](CO)O[C@@H](n2cc(I)c3c(N)ncnc32)[C@@H]1O`, the growth is 5.83% (active) in assay [1]; -19.4% (active) in assay [2]; 20.6% in assay [3]; 20.4% in assay [4]; -28.3% (active) in assay [5]; -34.9% (active) in assay [6]. Further, the growth in assay [7] was -17.8% (active); in [8], -15.5% (active); in [9], -4.5% (active); in [10] it was -21.1% (active); in assay [11], -13.2% (active); in [12], 14.6%. Besides, the growth in [13] is 0.663% (active); in assay [14], 1.73% (active); in assay [15], 0.762% (active); in [16] it was -35.3% (active); in [17], 9.88% (active).

On to `COc1ccc2[nH]c(-c3ccccc3)c(C=C(C#N)C#N)c2c1`, for which the growth in assay [1] is -50.2% (active); in assay [2], 48.2%; in [3] it was 65.7%; in [4], 35%; in assay [5], 51.2%; in [6], 49.5%. In addition, the growth in [7] was 7.4% (active); in assay [8], 40.9%; in assay [9], -4.6% (active); in assay [10], 26.4%; in assay [11], 4.38% (active); in assay [12], -55.1% (active). Besides, the growth in assay [13] is 25.1%; in assay [14] it was 17.1%; in assay [15] it was 23.5%; in assay [16], 49.3%; in [17], 18.6%.

On to `O=C(O)C(C(=O)O)c1cccc2ccccc12`, for which the growth in assay [1] was 109%; in [2], 101%; in assay [3] it was 110%; in assay [4], 100%; in [5] it was 101%; in assay [6] it was 111%. Also, the growth in assay [7] was 112%; in [8] it was 102%; in [9], 98.9%; in assay [10], 92.7%; in assay [11], 102%; in assay [12], 102%. For the same molecule, the growth in [13] is 99.1%; in [14] it was 98.1%; in [15], 102%; in assay [16], 104%; in [17] it was 109%.

`CC(=O)[C@@H]1CC[C@]2(C(=O)O)CC[C@]3(C)[C@H](CC[C@@H]4[C@@]5(C)Cc6c([nH]c7ccccc67)C(C)(C)[C@@H]5CC[C@]43C)[C@@H]12`: the growth in assay [1] was 43.2%; in assay [2], 62.7%; in assay [3] it was 101%; in assay [4], 65.7%; in assay [5], 86.6%; in assay [6], 86.8%. The growth in assay [7] is 54.1%; in assay [8], 73.2%; in assay [9] it was 67.6%; in assay [10] it was 65.5%; in assay [11] it was 71.9%; in assay [12], 81.2%. For the same molecule, the growth in assay [13] is 54.5%; in assay [14], 38.6%; in [15] it was 43.5%; in assay [16], 80.5%; in assay [17], 42.2%.

With `C=C1C(=O)O[C@H]2[C@H]1CC/C(COC(=O)NCC(=O)Nc1ccc(OC)c(C(N)=O)c1O)=C\CC[C@@]1(C)O[C@@H]21`, the growth in assay [1] is 2.96% (active); in [2] it was 75.3%; in [3] it was 102%; in assay [4], 68.3%; in [5], 100%; in [6], 21.6%. Further, the growth in assay [7] is 25.7%; in [8] it was 89.3%; in assay [9], 104%; in assay [10] it was 34.4%; in [11] it was 47.4%; in assay [12] it was 56.3%. For the same molecule, the growth in [13] is 10.6%; in assay [14], 18.6%; in assay [15] it was 36%; in [16], 102%; in [17], 92.8%.

On to `CCO/C=N/S(=O)(=O)c1cc2c(cc1Cl)NC=NS2(=O)=O`, for which the growth in assay [1] was 104%; in assay [2] it was 100%; in [3] it was 112%; in [4], 117%; in [5], 104%; in assay [6], 104%. Besides, the growth was 105% in assay [7]; 101% in assay [8]; 109% in assay [9]; 105% in assay [10]; 101% in [11]; 97.5% in assay [12]. The growth in assay [13] is 94.9%; in [14], 96.2%; in assay [15], 103%; in assay [16], 102%; in assay [17], 107%.

Regarding `Cc1cc(Nc2nc(SCc3ccc(C(=O)Nc4ccc(F)cc4N)cc3)nn3cccc23)n[nH]1`, the growth was 13.1% in [1]; 15.4% in assay [2]; 52.3% in [3]; 40.8% in assay [4]; 17.9% in [5]; 33.6% in assay [6]. Moreover, the growth in assay [7] is 11.4%; in assay [8], 37.4%; in assay [9] it was 30.2%; in assay [10], 62.1%; in assay [11] it was 27%; in assay [12], 12.8%. The growth in [13] was 23.9%; in assay [14] it was 23.5%; in assay [15], 10.1%; in [16], 23.9%; in assay [17], 7.02% (active).

Turning to `Cc1nn(-c2ccc(-c3ccc(OC(F)(F)F)cc3)cc2)c2nc(-c3ccccc3)nc(N)c12`, the growth in assay [1] was 118%; in assay [2], 93%; in assay [3], 98.3%; in [4], 102%; in assay [5] it was 108%; in [6] it was 99.3%. In addition, the growth in [7] was 107%; in assay [8], 115%; in [9] it was 90.8%; in [10], 78.5%; in [11] it was 98.1%; in assay [12], 102%. Further, the growth in assay [13] was 81.3%; in [14], 94.3%; in assay [15], 96.7%; in [16] it was 96.8%; in assay [17] it was 100%.
